The values below come from PubChem BioAssay (Tox21).

A short description of assay [1]: qHTS assay to identify small molecule antagonists of the glucocorticoid receptor (GR) signaling pathway - cell viability counter screen (AID 720693). Further: nearly all actives have a fitted effect of over 55% in size.
Assay [2] in a line: qHTS assay for identifying genotoxic compounds that show differential cytotoxicity against isogenic chicken DT40 cell lines with known DNA damage response pathways - wild type cell line (AID 743012). Further: nearly all actives have a fitted effect of over 60% in size. Further: potency means the concentration at half of the fitted maximal effect. In a few lines:
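Luminescent ATP viability signal (CellTiter-Glo, 30 min RT) recorded after wild type DT40 cells were incubated with compounds for 40 h at 37 C/5% CO2.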
On the technique in general: In qHTS, concentration-response curves come from the screen itself.

Assay [3] is described as follows: qHTS assay for identifying genotoxic compounds that show differential cytotoxicity against isogenic chicken DT40 cell lines with known DNA damage response pathways - Rev3 mutant cell line (AID 743014). Further: nearly all actives have a fitted effect of over 55% in size. Further: potency means the concentration at half of the fitted maximal effect.
Assay [4] is described as follows: qHTS assay for identifying genotoxic compounds that show differential cytotoxicity against isogenic chicken DT40 cell lines with known DNA damage response pathways - Rad54/Ku70 mutant cell line (AID 743015). Further: nearly all actives have a fitted effect of over 60% in size. Further: potency means the concentration at half of the fitted maximal effect.
Assay [5] in a line: qHTS assay to identify small molecule antagonists of the androgen receptor (AR) signaling pathway - cell viability counter screen (AID 743033; further: nearly all actives have a fitted effect of over 45% in size; further: potency means the concentration at half of the fitted maximal effect).
A short description of assay [6]: qHTS assay to identify small molecule antagonists of the androgen receptor (AR) signaling pathway using the MDA cell line - cell viability counter screen (AID 743041; further: nearly all actives have a fitted effect of over 45% in size). An outline of the steps: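 In this qHTS counter assay, fluorescence intensity after CellTiter-Fluor addition indicated viability of MDA-kb2 AR-luc cells given compounds and R1881 for 16 h at 37C.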

Assay [7] in a line: qHTS assay to identify small molecule antagonists of the thyroid receptor (TR) signaling pathway - cell viability counter screen (AID 743064). Further: nearly all actives have a fitted effect of over 50% in size. An outline of the steps: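 In rat pituitary GH3.TRE-Luc reporter cells co-exposed to compound and 1 nM T3 for 23.5 h, cytotoxicity was assessed with CellTiter-Fluor in the same wells, read by fluorescence.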
For assay [8], the target named is Androgen receptor (Homo sapiens) (UniProt P10275). In words: qHTS assay to identify small molecule agonists of the androgen receptor (AR) signaling pathway using the MDA cell line (AID 743040; further: nearly all actives have a fitted effect of over 20% in size). An outline of the steps: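 Cell-based luciferase reporter: MDA-kb2, MMTV promoter (AR + GR response elements). 16 h compound exposure at 37C; ONE-Glo, 30 min RT, luminescence.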

Assay [9] shares this target. The assay is described as follows: qHTS assay to identify small molecule antagonists of the androgen receptor (AR) signaling pathway using the MDA cell line (AID 743042; further: nearly all actives have a fitted effect of over 55% in size). An outline of the steps: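 MDA-kb2 cells (human breast carcinoma, stably carrying an MMTV-luciferase reporter responsive to AR and GR) were plated at 3,000 cells/well and preincubated 5 hr at 37C, then given compound plus R1881 agonist for 16 h. ONE-Glo luminescence was read.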

For assay [10] the target is unchanged. The assay is described as follows: qHTS assay to identify small molecule antagonists of the androgen receptor (AR) signaling pathway (AID 743035; active means well fitted inhibition curve with a large enough effect in the signal ratio in the repeat runs, not every such curve was filed as active; the % refers to the signal ratio). In a few lines: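 Quantitative HTS of the Tox21 10K library used HEK293 AR-UAS-bla cells stimulated with R1881 alongside compound for 16 h at 37C, followed by beta-lactamase FRET detection (LiveBLAzer B/G, 2 h, RT).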

“And” between values parts separate entries of the source, which are not always exact repeats. Identical values can stand only once. Results filed as inconclusive are left out. Where a structure was tested more than once in an assay, its records may differ in their call. The source made the active and inactive calls. Unless noted, the call rests on the fitted dose curve; in most records, active means well fitted curve in the direction sought with a large enough effect in the repeat runs; inconclusive means weak or mixed curves; inactive means no such curve, though single readings can be large; an effect the other way counts as inactive or inconclusive.

Chain of Androgen receptor (Homo sapiens) (P10275 whole entry, looked up): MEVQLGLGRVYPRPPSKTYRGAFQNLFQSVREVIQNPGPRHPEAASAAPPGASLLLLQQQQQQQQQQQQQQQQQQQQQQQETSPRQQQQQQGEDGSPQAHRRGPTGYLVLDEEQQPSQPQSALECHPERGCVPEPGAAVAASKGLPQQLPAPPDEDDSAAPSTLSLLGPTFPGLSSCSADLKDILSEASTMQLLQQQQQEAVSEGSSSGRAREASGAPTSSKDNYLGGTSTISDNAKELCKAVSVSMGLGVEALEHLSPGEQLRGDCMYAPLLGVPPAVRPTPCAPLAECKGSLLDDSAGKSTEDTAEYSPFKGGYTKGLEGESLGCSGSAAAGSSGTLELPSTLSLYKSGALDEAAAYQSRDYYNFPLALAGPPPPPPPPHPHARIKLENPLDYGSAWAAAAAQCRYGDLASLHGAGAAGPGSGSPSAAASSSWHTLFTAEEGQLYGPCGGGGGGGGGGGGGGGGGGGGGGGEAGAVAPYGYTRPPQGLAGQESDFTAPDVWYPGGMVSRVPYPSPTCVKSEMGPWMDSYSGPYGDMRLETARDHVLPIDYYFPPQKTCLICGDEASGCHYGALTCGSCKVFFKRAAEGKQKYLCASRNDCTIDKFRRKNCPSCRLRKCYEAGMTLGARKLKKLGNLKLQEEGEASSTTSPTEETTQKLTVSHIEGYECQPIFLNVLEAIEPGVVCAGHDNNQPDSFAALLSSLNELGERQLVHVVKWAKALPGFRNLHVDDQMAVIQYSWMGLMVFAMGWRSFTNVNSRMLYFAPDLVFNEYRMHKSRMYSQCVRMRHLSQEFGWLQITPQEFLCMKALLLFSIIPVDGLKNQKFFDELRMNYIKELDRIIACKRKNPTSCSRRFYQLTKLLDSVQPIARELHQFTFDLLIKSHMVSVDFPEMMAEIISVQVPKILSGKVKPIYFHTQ

On to `O=C1OC(c2ccc(O)c(S(=O)(=O)O)c2)(c2ccc(O)c(S(=O)(=O)O)c2)c2c(Br)c(Br)c(Br)c(Br)c21`, for which the Potency result in [1], in assay [2], in [3], in assay [4], in assay [5] and in assay [6] was “inactive” in each case. The Potency result in assay [7] is “inactive”.

Take `CCOP(=S)(OCC)Oc1ncn(-c2ccccc2)n1`: the Potency result in [1], in assay [5], in [8], in assay [6] and in assay [7] was “inactive” throughout. Also, the Potency is 61.1 µM (active) in assay [2], 34.4 µM (active) in assay [3] and 48.6 µM (active) in assay [4]. Besides, the call in assay [9] was inactive.

Regarding `COc1cc(OC)nc(Sc2cccc(Cl)c2C(=O)O)n1`, the Potency entry in assay [1], in [2], in assay [3], in assay [4], in assay [5] and in [6] was “inactive” in each case. Moreover, the Potency result in assay [7] is “inactive”.

Regarding `CC1CCC(=O)O1` (configuration not stated), the Potency result in assay [1], in assay [2], in assay [3], in [4], in [5] and in assay [6] was “inactive” throughout. For the same compound, the Potency result in [7] is “inactive”.

Regarding `c1cc2c(c(N3CCNCC3)c1)OCCO2`, the Potency result in assay [1], in assay [2], in assay [3], in [4], in [5] and in [10] was “inactive” each time. Also, the Potency entry in assay [8], in [6] and in assay [7] was “inactive” each time. In [9], the call was inactive.

As to `CCCCOC(=O)[C@@H](C)Oc1ccc(Oc2ccc(C#N)cc2F)cc1`, the Potency entry in assay [1], in assay [5], in assay [6] and in assay [7] was “inactive” throughout. Further, the Potency in [2] is 34.2 µM (active); in assay [3], 30.5 µM (active); in assay [4], 43 µM (active).

On to `CCSC(=O)N(CC)C1CCCCC1`, for which the Potency entry in [1], in assay [2], in assay [3], in assay [4], in assay [5] and in assay [6] was “inactive” each time. In assay [7], the Potency entry is “inactive”.

For the compound `NC(=O)O`, the Potency result in assay [1], in [2], in [3], in assay [4], in assay [5] and in assay [6] was “inactive” each time. In addition, the Potency entry in assay [7] was “inactive”.

`CC(=O)C(Cl)Cl`: the Potency result in assay [1], in assay [2], in [3], in assay [4], in assay [5] and in assay [6] was “inactive” in each case. The Potency result in assay [7] is “inactive”.

For `CCOC(=O)NC(=S)Nc1ccccc1NC(=S)NC(=O)OCC`, the Potency entry in assay [1], in assay [5], in [6] and in assay [7] was “inactive” each time. For the same compound, the Potency in assay [2] is 61.1 µM (active); in [3], 30.6 µM (active); in [4] it was 48.6 µM (active).

Take `OCCSCSCCO`: the Potency entry in assay [1], in [2], in assay [3], in [4], in [5] and in assay [6] was “inactive” in each case. For the same compound, the Potency entry in assay [7] is “inactive”.

In the case of `COc1cc(OC)nc(NC(=O)NS(=O)(=O)c2ncccc2OCC(F)(F)F)n1`, the Potency entry in assay [1], in assay [2], in [3], in [4], in assay [5] and in assay [6] was “inactive” in each case.

Take `C[N+](C)=CCl`: the Potency entry in assay [1], in assay [2], in assay [3], in assay [4], in [5] and in assay [6] was “inactive” throughout. For the same compound, the Potency result in assay [7] was “inactive”.

With `C=C(C)CN(CC)c1c([N+](=O)[O-])cc(C(F)(F)F)cc1[N+](=O)[O-]`, the Potency result in assay [1], in [2], in [3], in assay [4], in assay [5] and in assay [6] was “inactive” throughout.

Take `NC(=O)c1cc([N+](=O)[O-])cc([N+](=O)[O-])c1`: the Potency entry in assay [1], in [2], in [3], in assay [4], in assay [5] and in [6] was “inactive” in each case. Also, the Potency entry in [7] was “inactive”.

Consider `N#CC(O)c1ccccc1` (configuration not stated), for which the Potency entry in assay [1], in assay [2], in assay [3], in assay [4], in assay [5] and in assay [6] was “inactive” in each case.

With `O=C(O)c1ccc2[nH]cc(CCCCN3CC=C(c4ccccc4)CC3)c2c1`, the Potency entry in assay [1], in assay [2], in [3], in assay [4], in assay [5] and in [10] was “inactive” each time. The Potency result in [8], in assay [6] and in assay [7] was “inactive” in each case. Further, the compound was called inactive in assay [9].

As to `CNC(=O)Oc1ccccc1C1OCCO1`, the Potency entry in assay [1], in [2], in assay [3], in assay [4], in assay [5] and in [8] was “inactive” each time. The Potency entry in assay [6] and in assay [7] was “inactive” throughout. Moreover, the compound was classed as inactive in assay [9].

As to `CCOC(=O)/C=C(C)/C=C/C[C@@H](C)CCCC(C)C`, the Potency entry in assay [1], in assay [5], in assay [6] and in assay [7] was “inactive” throughout. Besides, the Potency was 30.6 µM (active) in assay [2]; 54.5 µM (active) in assay [3]; “inactive and 43.3 µM (active)” in assay [4].

With `N#CC(Cl)(Cl)Cl`, the Potency result in assay [1], in [2], in assay [3], in assay [4], in [5] and in assay [10] was “inactive” each time. Also, the Potency result in assay [8] and in assay [6] was “inactive” in each case. The result in [9] was inactive.

`CC(C)CC#N`: the Potency entry in assay [1], in assay [2], in assay [3], in assay [4], in [5] and in [10] was “inactive” in each case. The Potency entry in assay [8], in assay [6] and in [7] was “inactive” in each case. The result in assay [9] was inactive.

As for `CCOP(=O)(N=C1SCCS1)OCC`, the Potency entry in assay [1], in assay [2], in [3], in assay [4], in assay [5] and in [6] was “inactive” in each case. Further, the Potency result in assay [7] is “inactive”.

Regarding `CNCC(=O)c1ccc(O)c(O)c1`, the Potency result in [1], in [2], in [3], in assay [4], in assay [5] and in assay [6] was “inactive” in each case. In assay [7], the Potency entry was “inactive”.

In the case of `CCCCOP(=O)(O)OCCCC`, the Potency entry in assay [1], in assay [2], in assay [3], in [4], in assay [5] and in assay [10] was “inactive” throughout. Moreover, the Potency result in assay [8], in assay [6] and in [7] was “inactive” each time. Moreover, the compound was called inactive in assay [9].

Regarding `N#Cc1ccncc1`, the Potency entry in assay [1], in assay [2], in [3], in [4], in assay [5] and in assay [6] was “inactive” throughout. Also, the Potency entry in assay [7] was “inactive”.

For the compound `CC(C)CP(=S)(S)CC(C)C`, the Potency result in [1], in assay [6] and in assay [7] was “inactive” throughout. Besides, the Potency was 13.7 µM (active) in [2], 13.7 µM (active) in assay [3], 8.63 µM (active) in [4] and 17.4 µM (active) in assay [5].
